Assay results reported in PubChem BioAssay (EPA / NIEHS).
Inconclusive results are not listed. Active and inactive are the calls of the source. How the source made its calls, unless noted: active means hit-call score of the fitted dose curve at least 0.9, where 1 is the maximum; inconclusive means response in the unintended direction; inactive means score below 0.9. Peptide text beside a SMILES is read from it.

Assays:
SERPINA7 (gene 6906) = test: CCTE_GLTED_hTBG: CCTE's human Thyroxine-binding Globulin (TBG) Inhibition Assay, Great Lakes Toxicology and Ecology Division (GLTED) Lab (AID 2284343);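 further: active chemicals lower fluorescence versus DMSO baseline by displacing probe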
How it was run: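 hTBG + test chem, 2 h; ANSA probe displacement; fluorescence readout ex380/em475; DMSO = neg ctrl/baseline; cell-free.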

[1] = CCTE_Mundy_HCI_iCellGluta_NOG_NeuronCount: CCTE's Neurite Outgrowth Assay in iCellGluta cells for Neuron Count, Mundy Lab (AID 2284340);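 further: cells fixed about 48 h after compound addition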
How it was run: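 Neuron count read by automated high-content imaging of Hoechst 33342 and betaIII-tubulin/Alexa Fluor-488 labelling in human iPSC glutamatergic neurons. Activity fitted relative to DMSO.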

[2] = CCTE_Mundy_HCI_iCellGluta_NOG_NeuriteCount: CCTE's Neurite Outgrowth Assay in iCellGluta cells for Neurite Count, Mundy Lab (AID 2284342);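 further: chemical exposure about 48 hours starting 2 hours after plating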
Method: CCTE_Mundy_HCI_iCellGluta_NOG is a multiplexed, cell-based-readout assay that uses iCell GlutaNeurons from FUJIFILM Cellular Dynamics, Inc. (FCDI), human glutamatergic enriched neurons derived from induced pluripotent stem (iPS) cells, with measurements taken at 50.33 hours after chemical dosing in a microplate: 96-well plate.CCTE_Mundy_HCI_iCellGluta_NOG_NeuriteCount is one of four components of the CCTE_Mundy_HCI_iCellGluta_NOG assay. It measures neurite outgrowth related to number of neurites using High Content Imaging of fluorescently labelled markers.Data from the assay component CCTE_Mundy_HCI_iCellGluta_NOG_NeuriteCount was analyzed at the endpoint CCTE_Mundy_HCI_iCellGluta_NOG_NeuriteCount in the positive analysis fitting direction relative to DMSO as the negative control and baseline of activity. Using a type of morphology reporter, loss-of-signal activity can be used to understand developmental effects.
Exposure starts 2 hours post-plating by adding 10 ul of the working solution to 90 ul of media in the wells for a 1/10 dilution. Forty-eight hours after chemical treatment cells are fixed by direct addition of 100 ul of warm (37C) Dulbecco's phosphate buffered saline (DPBS) fixative solution containing 8% paraformaldehyde, 8% sucrose, and 0.1% of 3 mg/ml Hoechst 33342 into each well. Primary antibodies are prepared by dilution in Immunocytochemical Staining Buffer (ISB), 10X Dulbecco's PBS, 0.1% Saponin, 5% Bovine Serum Albumin, 0.5% NaN3 (Sodium Azide) and betaIII-tubulin (rabbit anti-betaIII-tubulin, 1:800) followed by Alexa Fluor-488 secondary (1:500) to label neuronal cell bodies and neurites. A Cellomics ArrayScan VTi HCS Reader is used for automated image acquisition and analysis of neurite outgrowth.

[3] = IUF_NPC1_cytotoxicity_72hr: Cytotoxicity Assessment at 72 hours in the Leibniz Research Institute for Environmental Medicine (IUF) Neural Progenitor Cell Proliferation Assay (NPC1) (AID 2284332);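 further: rising LDH signal means more cytotoxicity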
How it was run: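 Spheres of primary human neural progenitors are plated one per well on day 0 in growth-factor medium and dosed at once. After three days at 37C, supernatant LDH is measured fluorimetrically via resazurin reduction.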

[4] = CCTE_Deisenroth_H295R-HTRF_384WELL_ESTRADIOL: CCTE's H295R-HTRF Assay Evaluation of Estradiol Concentration, Deisenroth Lab (AID 2284361; active means hit-call score of the fitted dose curve at least 0.9, where 1 is the maximum; inactive means score below 0.9); conditions: actives raise or lower the signal
How it was run: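 H295R cells exposed 48 h to chemicals at 0.001 - 100 uM final (nine points, triplicate); estradiol in conditioned medium measured by HTRF immunoassay, fitted bidirectionally versus DMSO. Viability by CellTiter-Glo on same plates.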

[5] = CCTE_Deisenroth_H295R-HTRF_384WELL_TESTOSTERONE: CCTE's H295R-HTRF Assay Evaluation of Testosterone Concentration, Deisenroth Lab (AID 2284373; active means hit-call score of the fitted dose curve at least 0.9, where 1 is the maximum; inactive means score below 0.9); conditions: actives raise or lower the signal
How it was run: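 H295R cells were acclimated 24 h, then exposed 48 h to nine concentrations (0.001–100 uM final) in technical triplicate, n=5. Testosterone in conditioned medium was measured by HTRF (em 620/665 nm). Fitting was bidirectional versus DMSO; CellTiter-Glo viability ran on the same plates.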

With `CCCCCCCCCCCCc1ccc(O)cc1` the AC50 (SERPINA7 (gene 6906)) was 6.15 µM (active).

For `COC(=O)[C@H](Cc1ccccc1)NC(=O)[C@@H](N)CC(=O)O` (H-Asp-Phe-OMe), the outcome [1] was “inactive” and the outcome [2] was “inactive”.

For `O=S(=O)(O)c1ccc(N=Nc2c(O)ccc3ccccc23)cc1`, the AC50 (SERPINA7 (gene 6906)) was 19 µM (active).

In the case of `COc1ccc(-c2coc3cc(O)cc(O)c3c2=O)cc1`, the AC50 (SERPINA7 (gene 6906)) is reported as 23 µM (active).

In the case of `CCCCNS(=O)(=O)c1ccccc1`, the outcome [3] is reported as “inactive”, the outcome [1] is reported as “inactive” and the outcome [2] is reported as “inactive”.

With `CC(C)(C)NC(=O)[C@H]1CC[C@H]2[C@@H]3CC[C@H]4NC(=O)C=C[C@]4(C)[C@H]3CC[C@]12C` the outcome [4] was “inactive” and the outcome [5] was “inactive”.

With `Oc1ccc(-c2ccccc2)c(Cl)c1` the AC50 (SERPINA7 (gene 6906)) was 15.4 µM (active).

With `Cc1ccc([N+](=O)[O-])cc1N` the AC50 (SERPINA7 (gene 6906)) was 50 µM (active).

For `O=C(O)C(F)(F)C(F)(F)C(F)(F)C(F)(F)C(=O)O`, the outcome [1] was “inactive” and the outcome [2] was “inactive”.

In the case of `COc1cc(O)c(C(=O)c2ccccc2)cc1S(=O)(=O)O`, the AC50 (SERPINA7 (gene 6906)) is reported as 29.8 µM (active).

For `Cc1c(C(=O)c2c[nH]n(C)c2=O)ccc(S(C)(=O)=O)c1C1=NOCC1`, the outcome [3] was “inactive”, the outcome [1] was “inactive” and the outcome [2] was “inactive”.

With `Cc1noc(NS(=O)(=O)c2ccc(N)cc2)c1C` the outcome [2] was “inactive”.

In the case of `CCCCCC[C@@H](O)C/C=C\CCCCCCCC(=O)OCC(O)CO` (stereo not given in full), the AC50 (SERPINA7 (gene 6906)) is reported as 26.9 µM (active).

With `CCCCNS(=O)(=O)c1ccc(C)cc1` the AC50 (SERPINA7 (gene 6906)) was 21.4 µM (active).

In the case of `CC1=NN(c2ccc(S(=O)(=O)O)cc2)C(=O)C1N=Nc1ccccc1` (stereo not given), the AC50 (SERPINA7 (gene 6906)) is reported as 27.3 µM (active).

In the case of `O=C(Oc1ccccc1)c1ccccc1O`, the AC50 (SERPINA7 (gene 6906)) is reported as 2.52 µM (active).

With `O=C(OCCc1ccccc1)c1ccccc1` the AC50 (SERPINA7 (gene 6906)) was 22.6 µM (active).

For `CC(C)(c1ccccc1)c1ccc(Nc2ccc(C(C)(C)c3ccccc3)cc2)cc1`, the AC50 (SERPINA7 (gene 6906)) was 25.2 µM (active).
